Consider 7 molecules from PubChem BioAssay (Tox21).

Unmarked numbers belong to inactive results. Results filed as inconclusive are left out. Active and inactive are the calls of the source. Unless noted, calls come from the whole dose curve.

A short description of assay [1]: Nuclear factor erythroid 2-related factor 2/antioxidant responsive element (Nrf2/ARE) small molecule agonists: qHTS cell viability counter screen in human keratinocytes (AID 1919968; active = well fitted curve in the direction sought with a large enough effect in the repeat runs; an effect the other way counts as inactive or inconclusive; note: nearly all actives have a fitted effect of over 55% in size; note: potency is the fitted concentration of half-maximal effect). The essentials:
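HaCaT ARE reporter line, 1,500 cells/well; 5 h settle, 37 C/5% CO2; cpd in DMSO pinned; 23 h exposure; CellTiter-Fluor, 1 h; fluorescence.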
Background: Quantitative high-throughput screening tests each substance at several concentrations.

A short description of assay [2]: Nuclear factor erythroid 2-related factor 2/antioxidant responsive element (Nrf2/ARE) small molecule agonists: luciferase reporter gene qHTS assay in human keratinocytes (AID 1919969). Note: nearly all actives have a fitted effect of over 35% in size. Note: potency is the fitted concentration of half-maximal effect. For orientation: In a reporter assay the amount or activity of a reporter protein is the signal.
For assay [3], the target named is Gonadotropin-releasing hormone receptor (Homo sapiens) (UniProt P30968). As to the kind of experiment: Human gonadotropin-releasing hormone receptor (GnRHR) small molecule agonists, calcium flux assay in GnRHR-HEK293 cells (AID 1920063). Note: nearly all actives have a fitted effect of over 35% in size. Put shortly:
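GnRHR-HEK293, 1500 cells/well, 18 h 37 C/5% CO2; Ca dye 1 h 37 C; cpd pinned (DMSO), agonist mode; kinetic FL 480/540, 3 min, 1 s reads; 15 conc, n=3.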
(A change in cytosolic calcium serves as a functional read-out for many receptors and channels.)

Assay [4] addresses KiSS-1 receptor (Homo sapiens) (UniProt Q969F8). The assay is described as follows: Human kisspeptin (KISS1R) small molecule agonists, calcium flux assay in KISS1R-HEK293 cells (AID 1920064; active = well fitted curve in the direction sought with a large enough effect in the repeat runs; an effect the other way counts as inactive or inconclusive). Put shortly:
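Stable human KISS1R HEK293 line; 18 h plating, 37 C/5% CO2; calcium dye 1 h 37 C; compound pin transfer; kinetic fluorescence Ex/Em 480/540, 3 min.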

Assay [5] is described as follows: G protein-coupled receptor (GPCR) small molecule agonists, calcium flux assay: HEK293 wild type cell line counter screen (AID 1920065). The essentials: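 Kinetic fluorescence at Ex/Em 480/540, recorded every second over 3 min, served as the read-out after compound addition. Each compound was tested at 15 concentrations in triplicate on cells pre-loaded with calcium dye for 1 h.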

Assay [6] in a line: p53 small molecule agonists, cell-based qHTS assay with human liver microsomes (AID 1963577).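 Note: p53 response element beta-lactamase reporter cells with liver microsomes plus NADPH.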 Put shortly: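 Reporter activation was measured by LiveBLAzer fluorescence intensity in p53RE-bla cells, which had been exposed to compounds for 16 h at 37 C alongside 0.5 mg/mL human liver microsomes and 0.5 mg/mL NADPH (final concentrations).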
Assay [7] can be described thus: p53 small molecule agonists, cell-based qHTS assay with rat liver microsomes (AID 1963578). Put shortly: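 Compound in DMSO added to p53RE-bla cells 5 h post-plating; rat microsomes/NADPH 0.5 mg/mL final; 16 h, 37 C; LiveBLAzer 2 h RT.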
Assay [8] is described as follows: p53 small molecule agonists, cell-based qHTS assay with human liver microsomes: qHTS cell viability counter screen (AID 1963579). Note: nearly all actives have a fitted effect of over 45% in size. Note: potency is the fitted concentration of half-maximal effect. The essentials:
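HLM-supplemented (0.5 mg/mL final) and NADPH-supplemented (0.5 mg/mL final) p53RE-bla cultures, 4,000 cells per well, were dosed with compounds in DMSO for 16 h at 37 C; luminescent ATP detection (CellTiter-Glo, 30 min, room temperature) quantified surviving cells.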

The nature of assay [9]: p53 small molecule agonists, cell-based qHTS assay with rat liver microsomes: qHTS cell viability counter screen (AID 1963580). Note: nearly all actives have a fitted effect of over 45% in size. The essentials: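 HCT-116 p53RE-bla, 4,000 cells/well, 5 h pre-incubation; cpd + rat liver microsomes 0.5 mg/mL + NADPH 0.5 mg/mL (final); 16 h, 37 C; CellTiter-Glo, 30 min RT; luminescence.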
Assay [10] in a line: p53 small molecule agonists, cell-based qHTS assay: qHTS cell viability counter screen (AID 1963581). Note: nearly all actives have a fitted effect of over 45% in size. The essentials:
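HCT-116 p53RE-bla cells, 4,000/well, plated 5 h before compound pin transfer; 16 h at 37 C; bla substrate 2 h RT; then CellTiter-Glo, 30 min RT, luminescence.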

Assay [11] concerns the target 5-hydroxytryptamine receptor 2A (Homo sapiens) (UniProt P28223). The assay is described as follows: 5-hydroxytryptamine receptor 2A (HTR2A) small molecule antagonists, cell-based qHTS assay (AID 1963586). Note: nearly all actives have a fitted effect of over 45% in size. The essentials:
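Antagonist-mode intracellular calcium assay: DOI (4 nM) added after 5 min compound pre-incubation at room temperature to dye-loaded HTR2A-CHO cells. Fluorescence followed for 3 min, sampled every second.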

For assay [12] the target is unchanged. The assay is described as follows: 5-hydroxytryptamine receptor 2A (HTR2A) small molecule agonists, cell-based qHTS assay (AID 1963587). Note: nearly all actives have a fitted effect of over 30% in size. Put shortly: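 Kinetic calcium-flux fluorescence (2 min, 1 sec intervals) after compound addition in agonist mode. HTR2A-CHO cells were cultured 18 h, then dye-loaded 1 h at 37 C.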
Assay [13] addresses Muscarinic acetylcholine receptor M1 (Homo sapiens) (UniProt P11229). As to the kind of experiment: Cholinergic receptor muscarinic 1 (CHRM1) small molecule antagonists, cell-based qHTS assay (AID 1963588). Note: nearly all actives have a fitted effect of over 40% in size. Put shortly:
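CHRM1-CHO calcium-flux assay, antagonist mode. Cells were seeded 18 h, dye-loaded 1 h at 37 C and given compound for 5 min at RT, then acetylcholine was added at 50nM. FDSS fluorescence was read 3 min; 15 concentrations, three runs.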

For assay [14] the target is unchanged. As to the kind of experiment: Cholinergic receptor muscarinic 1 (CHRM1) small molecule agonists, cell-based qHTS assay (AID 1963589). Note: nearly all actives have a fitted effect of over 35% in size. The essentials: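 Human M1 in stable CHO line; 18 h plating, 1 h dye load 37 C; cpd added (agonist mode); Ca2+ fluorescence kinetic read, 1 s intervals; 15 conc, 3 runs.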
In assay [15] the target is D(2) dopamine receptor (Homo sapiens) (UniProt P14416). The assay is described as follows: Dopamine D2 receptor (DRD2) small molecule agonists, cell-based qHTS assay (AID 1963594). Note: nearly all actives have a fitted effect of over 35% in size. The essentials: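 cAMP accumulation in DRD2-HEK293 cells measured by HTRF after 1 h detection; compounds added 10 min before NKH477 (200nM […]) forskolin-analogue stimulation, 30 min at room temperature, with Ro20-1724 present at 0.1 mM final.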

Assay [16] has the same target. The assay is described as follows: Dopamine D2 receptor (DRD2) small molecule antagonists, cell-based qHTS assay (AID 1963595; active = well fitted inhibition curve with a large enough effect in the signal ratio in the repeat runs, with a control signal flat; the % refers to the signal ratio). Put shortly:
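Readout: HTRF cAMP, cAMP-d2 competing with cellular cAMP for anti-cAMP cryptate, read after 1 h. Cells: DRD2-HEK293. Conditions: 0.1 mM Ro20-1724, 12 nM quinpirole, 200 nM NKH477, 30 min RT.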

A short description of assay [17]: cAMP Responsive Elements (CRE) small molecule antagonists, cell-based qHTS assay (AID 1963591; active = well fitted inhibition curve with a large enough effect in the signal ratio in the repeat runs, not every such curve was filed as active; the % refers to the signal ratio). Put shortly: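 Beta-lactamase reporter read by FRET substrate (LiveBLAzer B/G) after 2 h at room temperature. CRE-bla HEK293T cells had received compound plus 0.25 uM (final) NKH477 for 3 h at 37 °C.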
For assay [18], the target named is Beta-2 adrenergic receptor (Homo sapiens) (UniProt P07550). The assay is described as follows: Adrenergic beta2 receptor (ADRB2) small molecule antagonists, cell-based qHTS assay (AID 1963592). Note: series mostly up to about 92 µM; nearly all actives have a fitted effect of over 50% in size. Put shortly: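 Cells (CHO, stable ADRB2 overexpression) incubated 18-20hr at 37C; compounds added from DMSO; agonist mix (1nM isoproterenol, 100uM IBMX, 25uM Ro-20-1724) added; 0.5hr RT; d2-cAMP and anti-cAMP-cryptate added; 1hr RT; 665/615 nm read.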

The target is the same in assay [19]. The assay is described as follows: Adrenergic beta2 receptor (ADRB2) small molecule agonists, cell-based qHTS assay (AID 1963593).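 Note: CHO cells stably overexpressing human ADRB2.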 Put shortly:
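CHO cells stably over-expressing ADRB2 were plated overnight at 37C, then dosed with compounds plus a stimulation mix containing 100uM IBMX and 25uM Ro-20-1724 for 0.5hr at room temperature. cAMP was measured by HTRF competition, 1hr.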

Assay [20] can be described thus: cAMP Responsive Elements (CRE) small molecule agonists, cell-based qHTS assay (AID 1963590). Put shortly: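 HEK 293T CRE-bla, 2,000 cells/well, 18 h preincubation 37 C/5% CO2; cpds (DMSO) pinned, 3 h; LiveBLAzer B/G FRET substrate, 2 h RT.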
% is set by controls: 0 for no effect and ±100 for the full control effect.

Sequence of KiSS-1 receptor (Homo sapiens) (Q969F8 whole entry, looked up): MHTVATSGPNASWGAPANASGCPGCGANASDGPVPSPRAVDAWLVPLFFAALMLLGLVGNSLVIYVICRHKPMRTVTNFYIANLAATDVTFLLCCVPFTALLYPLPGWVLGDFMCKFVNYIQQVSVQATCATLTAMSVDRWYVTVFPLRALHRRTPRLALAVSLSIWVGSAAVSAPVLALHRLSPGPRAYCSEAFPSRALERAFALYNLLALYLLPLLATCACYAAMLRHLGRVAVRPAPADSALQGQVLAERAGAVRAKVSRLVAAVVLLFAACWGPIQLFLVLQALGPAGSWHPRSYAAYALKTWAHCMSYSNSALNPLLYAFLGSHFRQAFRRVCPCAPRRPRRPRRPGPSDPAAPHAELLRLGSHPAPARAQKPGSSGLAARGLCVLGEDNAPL
Sequence of Gonadotropin-releasing hormone receptor (Homo sapiens) (P30968 whole entry, looked up): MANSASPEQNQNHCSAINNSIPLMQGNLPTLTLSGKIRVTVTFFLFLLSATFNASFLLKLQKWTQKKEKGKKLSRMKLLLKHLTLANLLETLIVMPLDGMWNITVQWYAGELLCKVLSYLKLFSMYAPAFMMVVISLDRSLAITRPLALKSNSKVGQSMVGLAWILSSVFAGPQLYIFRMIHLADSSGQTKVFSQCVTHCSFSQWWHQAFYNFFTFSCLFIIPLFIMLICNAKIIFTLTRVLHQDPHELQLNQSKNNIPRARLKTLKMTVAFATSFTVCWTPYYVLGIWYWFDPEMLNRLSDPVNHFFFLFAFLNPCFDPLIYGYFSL
Sequence of Beta-2 adrenergic receptor (Homo sapiens) (P07550 whole entry, looked up): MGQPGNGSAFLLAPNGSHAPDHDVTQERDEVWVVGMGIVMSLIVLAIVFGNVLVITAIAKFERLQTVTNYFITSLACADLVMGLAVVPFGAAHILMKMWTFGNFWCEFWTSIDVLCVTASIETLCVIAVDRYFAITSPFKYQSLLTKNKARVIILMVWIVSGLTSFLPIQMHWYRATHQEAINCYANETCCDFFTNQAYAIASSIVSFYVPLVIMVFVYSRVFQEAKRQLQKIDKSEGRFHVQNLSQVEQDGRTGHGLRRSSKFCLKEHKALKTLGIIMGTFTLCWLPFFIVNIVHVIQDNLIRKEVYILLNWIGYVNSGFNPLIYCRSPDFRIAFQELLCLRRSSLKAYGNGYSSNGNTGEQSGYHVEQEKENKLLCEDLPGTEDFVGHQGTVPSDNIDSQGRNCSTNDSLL
Sequence of D(2) dopamine receptor (Homo sapiens) (P14416 whole entry, looked up): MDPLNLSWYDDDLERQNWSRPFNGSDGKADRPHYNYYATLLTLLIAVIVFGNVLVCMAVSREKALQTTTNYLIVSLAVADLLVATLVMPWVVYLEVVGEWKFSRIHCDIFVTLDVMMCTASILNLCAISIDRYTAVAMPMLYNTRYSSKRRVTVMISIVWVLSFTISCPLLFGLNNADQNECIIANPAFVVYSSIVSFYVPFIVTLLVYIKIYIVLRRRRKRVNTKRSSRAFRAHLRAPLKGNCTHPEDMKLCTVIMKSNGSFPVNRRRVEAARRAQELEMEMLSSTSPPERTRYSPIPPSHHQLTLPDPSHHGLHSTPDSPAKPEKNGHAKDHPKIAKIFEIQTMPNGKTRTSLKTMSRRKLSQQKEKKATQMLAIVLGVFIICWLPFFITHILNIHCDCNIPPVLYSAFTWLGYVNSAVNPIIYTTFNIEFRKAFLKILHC
Sequence of 5-hydroxytryptamine receptor 2A (Homo sapiens) (P28223 whole entry, looked up): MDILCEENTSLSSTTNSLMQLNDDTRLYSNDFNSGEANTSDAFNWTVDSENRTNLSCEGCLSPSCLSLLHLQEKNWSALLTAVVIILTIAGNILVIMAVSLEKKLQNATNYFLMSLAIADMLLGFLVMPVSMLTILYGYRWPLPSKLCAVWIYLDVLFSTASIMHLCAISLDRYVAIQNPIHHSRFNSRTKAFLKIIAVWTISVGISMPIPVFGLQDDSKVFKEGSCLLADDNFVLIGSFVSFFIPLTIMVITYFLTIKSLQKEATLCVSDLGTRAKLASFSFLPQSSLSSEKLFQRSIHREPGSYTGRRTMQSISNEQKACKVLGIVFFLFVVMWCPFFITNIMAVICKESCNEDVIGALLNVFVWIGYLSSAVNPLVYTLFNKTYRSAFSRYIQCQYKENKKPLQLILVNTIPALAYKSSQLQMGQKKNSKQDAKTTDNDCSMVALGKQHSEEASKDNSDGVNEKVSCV
Sequence of Muscarinic acetylcholine receptor M1 (Homo sapiens) (P11229 whole entry, looked up): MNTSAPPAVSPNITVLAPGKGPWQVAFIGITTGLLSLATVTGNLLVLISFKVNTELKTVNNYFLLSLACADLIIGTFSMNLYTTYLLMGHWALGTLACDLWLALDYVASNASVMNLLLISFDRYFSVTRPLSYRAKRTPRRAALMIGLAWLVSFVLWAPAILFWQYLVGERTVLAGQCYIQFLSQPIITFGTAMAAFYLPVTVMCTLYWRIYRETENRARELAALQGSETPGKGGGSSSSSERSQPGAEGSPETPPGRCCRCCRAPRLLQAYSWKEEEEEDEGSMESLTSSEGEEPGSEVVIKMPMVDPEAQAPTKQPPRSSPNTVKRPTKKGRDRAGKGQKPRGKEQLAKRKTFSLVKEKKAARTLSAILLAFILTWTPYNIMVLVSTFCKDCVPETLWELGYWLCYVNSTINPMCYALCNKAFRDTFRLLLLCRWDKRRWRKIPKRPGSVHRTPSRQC

Take `CCCCc1nc2cccnc2n1Cc1ccc(-c2ccccc2-c2nnn[nH]2)cc1`: the Potency entry in [1], in [2], in [3], in assay [6], in [7] and in assay [8] was “inactive” throughout. The Potency entry in assay [9], in assay [10], in assay [11], in assay [12], in [13] and in assay [14] was “inactive” each time. Moreover, the Potency entry in [15] and in [16] was “inactive” throughout. Further, the outcome in [4] and in assay [5] was inactive.

With `CCC1CCC(CCC(=O)O)C1` (configuration not stated), the Potency result in [1], in assay [2], in [3], in [6], in assay [7] and in assay [8] was “inactive” in each case. Further, the Potency result in assay [9], in assay [10], in [11], in [12], in assay [13] and in assay [14] was “inactive” throughout. For the same molecule, the Potency result in assay [17], in assay [18] and in assay [16] was “inactive” in each case. Further, the result in assay [4] and in assay [5] was inactive.

Turning to `CNC(=O)c1ccccc1Sc1ccc2c(/C=C/c3ccccn3)n[nH]c2c1`, the Potency result in [1], in assay [3], in assay [6], in assay [7], in assay [8] and in [9] was “inactive” throughout. Also, the Potency result in assay [10], in assay [11], in [12], in assay [14], in assay [18] and in [19] was “inactive” throughout. Further, the Potency entry in assay [15] and in assay [16] was “inactive” in each case. In [2], the Potency is 0.0841 µM (active). The result in assay [4] and in assay [5] was inactive.

For the molecule `C/C=C/C(=O)OCC(C)C`, the Potency result in [1], in [2], in assay [3], in assay [6], in assay [7] and in assay [8] was “inactive” in each case. The Potency entry in assay [9], in [10], in assay [11], in assay [12], in assay [14] and in assay [17] was “inactive” in each case. Moreover, the Potency result in assay [18], in [15] and in assay [16] was “inactive” throughout. Besides, the result in assay [4] and in assay [5] was inactive.

For `O=C(O)c1cc(O)c2ccccc2c1O`, the Potency in assay [1] was 6.11 µM (active); in [2] it was 1.72 µM (active); in [8], 8.14 µM (active). Moreover, the Potency result in assay [3], in [6], in assay [7], in assay [9], in assay [10] and in [11] was “inactive” each time. For the same molecule, the Potency entry in assay [12], in [13], in [14], in assay [17], in [18] and in [15] was “inactive” each time. Further, the result in [4] and in assay [5] was inactive.

As for `BrC/C=C/CBr`, the activity change, negative = cytotoxicity in [1] is -3.14% [at 19 µM]; in assay [8], -4.11% [at 13.5 µM]; in assay [9] it was -2.57% [at 13.5 µM]; in assay [10], -2.07% [at 13.5 µM]. In assay [2], the activity, positive = activation was -2.5% [at 19 µM]. The activity change in assay [3] is 0.305% [at 11.8 µM, hits give high values]. Further, the activation in assay [4] was -0.639% [at 15.8 µM]; in assay [5], 0.681% [at 11.8 µM]; in assay [6], -4.84% [at 13.5 µM]; in assay [7], -1.81% [at 13.6 µM]; in assay [14], 1.37% [at 15.8 µM]; in assay [20], -0.306% [at 19 µM]. Besides, the activity, negative = inhibition in [11] is -12.9% [at 12.7 µM]; in assay [13], -3.79% [at 12.6 µM]. Moreover, the activity change, negative = inhibition in assay [17] is -2.76% [at 18.9 µM]; in assay [18], -26% [at 19 µM]; in assay [16] it was 7.87% [at 18.9 µM]. In [19], the Potency result is “inactive”.

Take `CO[C@H]1C=CO[C@@]2(C)Oc3c(C)c(O)c4c(O)c(cc(O)c4c3C2=O)NC(=O)/C(C)=C\C=C/[C@H](C)[C@H](O)[C@@H](C)[C@@H](O)[C@@H](C)[C@H](OC(C)=O)[C@@H]1C`: the Potency in assay [1] was 54.9 µM (active); in [2] it was 27.5 µM (active). The Potency entry in assay [3], in assay [6], in assay [7], in assay [8], in assay [9] and in [10] was “inactive” in each case. For the same molecule, the Potency entry in assay [11], in assay [12], in assay [14], in assay [17] and in [15] was “inactive” in each case. In addition, the result in [4] and in assay [5] was inactive.
